HSF1 inh: HSF1 inhibitors in luciferase reporter cells, primary screen, cell-based, NIH3T3, luminescence; actives 0.77% (n = 300,000); AID 2098, 2009; activity change, negative = inhibition, % at 7.5 µM (by protocol); NIH3T3-HGL HSE-luciferase, MG132-induced, luminescence 8 h; hits give low values;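 active = more than half of replicate wells show activity change below -50%, luminescence cut by over half; inconclusive = some wells, but at most half, below -50%; inactive = no replicate well below -50%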;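 also: luciferase reports HSF-1 transcriptional activity via heat shock element; 0% = median of DMSO wells and -100% = zero luminescence signal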
LGR2 inh: inhibitors of bursicon-induced LGR2 CRE-luciferase signal, primary screen, cell-based, HEK293, CRE-luciferase reporter, bursicon stimulation; bursicon-stimulated, 4 h; inhibition, % at 9.99 µM; actives 0.35% (n = 380,000); Drosophila bursicon receptor LGR2 (rickets);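 active = drop in luminescence signal, shown as inhibition above about 50% in the replicate tests, limit read from the data, passing the limit was not always enough; inconclusive = probably only some replicates passing the limit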;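 also: agonist challenge used bursicon conditioned medium at about half maximal strength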
LMP1 NFkB inh: EBV LMP1-driven NF-kappaB luciferase reporter inhibitors, primary screen, cell-based, luminescence, single point; AID 504558, 2011; inhibition, % at 12.5 µM; LMP1-induced NF-kappaB luciferase reporter cells; actives 0.69% (n = 350,000); in the data active = inhibition above about 41%; inconclusive = no clear call, values can overlap the other calls;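 also: 0% = neutral control wells and 100% = reference inhibitor control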
TWEAK-Fn14 inh: inhibitors of TWEAK-Fn14 signaling, primary screen, luciferase reporter cells, uHTS | AID 1159606, 2016 | inhibition, % at 10 µM | TWEAK-stimulated Fn14 reporter cells, luciferase luminescence, 8 h | actives 2% (n = 360,000); in the data active = inhibition above about 50%
HSF-1 act: HSF-1 activators, primary screen, NIH3T3-HGL cells, MG132 stress, luminescence, single point; NIH3T3-HGL HSF-1 luciferase reporter, 8 h; 100% = twice DMSO control signal; activation, % at 9 µM; actives 1.7% (n = 300,000); AID 504408, 2011;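 active = mean replicate activation of at least 50% with a set share of replicates each reaching 50%; inconclusive = only one of those two conditions met; inactive = mean below 50% and too few replicates reaching it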;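 also: 0% = median of the neutral control wells and 100% = twice that signal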
TROY NFkB inh: inhibitors of TROY-driven NF-kB signaling, primary screen, Q293 LMP1-TROYcd cells, NF-kB luciferase, uHTS | inhibition, % at 10 µM | AID 1347056, 2019 | actives 0.98% (n = 360,000) | Q293 LMP1-TROYcd NF-kB luciferase reporter, 4 h;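 active = compounds whose plate-normalised and pattern-corrected inhibition of the luciferase reporter signal at the single screening dose is 50% or more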
Starred values were filed as active, the others as inactive; ? = inconclusive; / = no result given. Compounds with a hit are over-represented: about 3.6% of the library has one in this group of screens.

SMILES	HSF1 inh	LGR2 inh	LMP1 NFkB inh	TWEAK-Fn14 inh	HSF-1 act	TROY NFkB inh
S=C1SCN(Cc2ccccc2)CN1Cc1ccccc1	0	14	33	0	10	2
COc1ccc(CN(C)C[C@@H]2Oc3ccc(NS(=O)(=O)c4cn(C)cn4)cc3C(=O)N([C@H](C)CO)C[C@H]2C)cc1	/	-1	/	/	/	/
COc1ccc(C(c2c(C)n(C)n(-c3ccccc3)c2=O)c2c(C)n(C)n(-c3ccccc3)c2=O)cc1OC	7	12	1	11	28	2
CCCOc1ccc(-c2cc(C(F)(F)F)c(C#N)c(SCC(=O)O)n2)cc1	5	0	6	-3	6	6
CCOC(=O)c1sc2nc(N3CCOCC3)c3c(c2c1N)CC(C(C)C)OC3 (stereo unspecified)	-8	8	0	-27	3	-7
CNc1ccc2ncc(-c3cccc(C(=O)N(C)C)c3)n2n1	/	11	/	87*	/	53*
CC(C)(C)NC(=O)COC(=O)c1ccccc1Nc1ccc(SC(F)F)cc1	67	-29	-6	55*	98*	27
C/C=C/c1cnc2c(c1)C(=O)N([C@@H](C)CO)C[C@@H](C)[C@@H](CN(C)C(=O)CN1CCOCC1)O2	/	2	/	/	/	/
Cc1cccc(C(=O)NC(=S)NNC(=O)c2ccccc2Cl)c1	-86*	/	5	-16	-89	-18
COc1ccccc1C(CC(=O)Nc1ccc(Cl)cc1)c1ccc(OC(C)C)cc1 (stereo unspecified)	11	26	16	24	14	5
CC(C)c1cccc(C(C)C)c1NC(=O)OC1CCCCC1	/	2	/	-2	/	58*
CC(C)(C)C(=O)N1CCN(c2ccc(NC(=O)c3ccc([N+](=O)[O-])o3)cc2)CC1	1	5	-29	-9	-5	-15
Cc1ccc2nc(-c3ccc(NC(=O)Cc4cccs4)cc3)[nH]c2c1	37	-55	-38	-30	76*	-60
O=C(Nc1ccc(Br)cc1F)c1ccc2c(c1)OCCO2	-2	3	0	51*	25	33
O=C(CSc1nc(C2CCCCC2)nc2ccccc12)NCc1ccco1	37	11	4	32	59*	16
CCOC(=O)Cn1c(CN2CCN(c3cccc(Cl)c3)CC2)nc2c1c(=O)[nH]c(=O)n2C	-55*	-4	-3	-6	-65	4
N=C1SCC(=O)N1c1ncc(Cc2ccc(F)cc2)s1	5	-3	12	103*	23	33
Cc1cc2nc(-c3ccc(SCC(=O)N4CCc5ccccc54)nc3)[nH]c2cc1C	22	-38	-13	10	34	0
Cc1ccc(C(=O)Cn2cnc3ccccc3c2=O)cc1	/	/	-25	-34	/	54*
CC(NC(=O)COC(=O)/C=C/c1ccc(Cl)cc1)c1ccccc1 (stereo unspecified)	1	3	-19	8	6	2
CC(=O)CC(C)(C)n1nnc(-c2ccccc2)n1	-2	-8	-5	92*	5	-3
O=C(CSC1=NCCS1)Nc1nc2ccccc2s1	29	/	2	-69	56*	13
Cc1csc(N/N=C/c2ccc([N+](=O)[O-])cc2)n1	-5	-51	-30	-15	-11	0
O=C(COC(=O)c1ccccc1-n1cnnn1)c1ccccc1	-32	1	-12	30	-31	36
CC(C)/C=C1\CCc2c([nH]c3ccccc23)C1=O	16	-15	-14	-7	36	-52
SMILES	HSF1 inh	LGR2 inh	LMP1 NFkB inh	TWEAK-Fn14 inh	HSF-1 act	TROY NFkB inh
Cn1c(=O)c2cn(-c3ccc4c(c3)OCCO4)cc2n(C)c1=O	-67*	-34	-39	31	-73	17
COc1ccc(C(C(=O)NC2CCCC2)N(C(=O)c2ccoc2C)c2ccc(C)cc2)cc1 (stereo unspecified)	6	9	-10	-5	5	-2
Cc1ccc(S(=O)(=O)Nc2ccc3c(c2)CC(=O)N([C@H](C)CO)C[C@@H](C)[C@@H](CN(C)C(=O)Nc2ccccc2)O3)cc1	/	-5	/	/	/	/
O=C1CN(C(=O)c2ccc(F)c(S(=O)(=O)N3CCOCC3)c2)c2ccccc2N1	5	-7	46*	9	-2	14
COc1cccc(-c2nc(NC3CCCC3)c3ccccc3n2)c1O	-5	-6	2	-2	1	71*
O=C(Nc1nc(-c2ccccc2)cs1)c1ccc(N2CCOCC2)c([N+](=O)[O-])c1	-29	/	26	106*	-29	83*
CN(c1ccccc1)S(=O)(=O)c1ccc(NC(=O)c2ccco2)cc1	5	21	-16	-6	40	-9
Cc1cc(C)n(S(=O)(=O)c2ccc(F)cc2)n1	-5	5	-2	73*	5	-2
CCCCc1ccc(NC(=O)CSc2nc(=O)n(CCN(CC)CC)c3c2CCCC3)cc1	6	11	-20	-8	37	54*
O=C(Nc1ccccc1C(=O)Nc1nnc(C(F)(F)F)s1)c1ccccc1Cl	-14	25	37	62*	-27	66*
Cc1ccc(S(=O)(=O)N(C)C[C@@H]2Oc3c(NC(=O)C4CCOCC4)cccc3C(=O)N([C@@H](C)CO)C[C@H]2C)cc1	/	-2	/	/	/	/
Oc1ccc(Cl)cc1N=Nc1ccccc1	1	-21	-2	-17	12	-41
O=C(CSc1nnc(Cn2cnc3ccccc32)o1)Nc1cccc2ccccc12	12	/	-3	-2	51*	2
CCNc1nc(NCC)n2c(SCC(=O)Nc3cccc(Cl)c3)nnc2n1	2	/	-2	-10	10	-14
COC(=O)[C@@H]1[C@@H](CO)[C@@H]2Cn3c(ccc(-c4cccc(F)c4)c3=O)[C@@H]2N1CC1CC1	/	-19	/	/	/	/
COc1cccc(NC(=O)C2CCN(c3cnccn3)CC2)c1	-1	3	-5	98*	-1	-2
Cc1ccc(C(=O)/C=C/Nc2ccccn2)cc1	-62*	/	69*	102*	-66	47
COc1ccc(OC)c(C=C2CCc3ccccc3C2=O)c1	/	-7	/	6	/	-31
C[C@@H]1CN([C@H](C)CO)C(=O)c2cc(C#Cc3ccccc3F)cnc2O[C@H]1CN(C)C(=O)C1CCOCC1	/	-9	/	/	/	/
CC(=O)Nc1ccc(OS(=O)(=O)c2ccccc2C)cc1	-91*	-10	-11	11	-93	-30
CCOC(=O)C1=C(C)N(CCC(=O)O)C(=O)NC1c1ccccc1Cl (stereo unspecified)	-77*	-1	0	-4	-82	2
C[C@H](CO)N1C[C@H](C)[C@H](CN(C)S(=O)(=O)c2ccc(Cl)cc2)OCCCC[C@H](C)Oc2ccc(NC(=O)NC3CCCCC3)cc2C1=O	/	-1	/	/	/	/

Compound activity deposited in PubChem by several laboratories.
